This passage reports outcome and AC50 results from PubChem BioAssay (EPA / NIEHS).

Where “and” joins values, the source holds several entries; their conditions need not be identical. Identical values can stand only once. The source holds several records for some structures; these can differ, active in one and inactive in another. Calls of active or inactive are those of the source. Rule for the calls: active = hit-call score of the fitted dose curve at least 0.9, where 1 is the maximum; inactive = score below 0.9.

Read-out in experiment [1]: Urokinase-type plasminogen activator receptor (uPAR), PLAUR (gene 5329)
Put plainly: BSK_4H_uPAR: BioMAP Diversity Plus: 4H Assay for Urokinase-type plasminogen activator receptor (uPAR) Biomarker Activity (AID 2283030). The settings on record: primary human endothelial cells (HUVEC); actives raise or lower the signal. A digest of the protocol: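 Endpoint derived via bidirectional curve fitting against DMSO baseline; readout was ELISA detection of uPAR on umbilical vein endothelial cells at 24 h post-treatment, with SRB-stained parallel cultures assessing cytotoxicity.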

Read-out in experiment [2]: Vascular endothelial growth factor receptor 2 (Homo sapiens) (UniProt P35968)
Put plainly: BSK_4H_VEGFRII: BioMAP Diversity Plus: 4H Assay for Vascular endothelial growth factor receptor 2 (VEGFR2) Biomarker Activity (AID 2283031). The settings on record: primary human endothelial cells (HUVEC); actives raise or lower the signal. In short, it runs like this:
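In this multiplexed HUVEC system, biomarker ELISA was performed after 24 h chemical exposure. Parallel SRB staining (TCA fixation, 560 nm) tracked cytotoxicity; DMSO served as baseline.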

Read-out in experiment [3]: Human Leukocyte Antigen - DR isotype (HLADR), HLA-DRA (gene 3122)
In words: BSK_BE3C_HLADR: BioMAP Diversity Plus: BE3C Assay for Human Leukocyte Antigen - DR isotype (HLADR) Biomarker Activity (AID 2283032). The settings on record: primary human bronchial epithelial cells; actives raise or lower the signal. A digest of the protocol:
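ELISA read-out of HLA-DR on human lung bronchial epithelial primary cells, measured 24 h post-dosing. Both increases and decreases were scored relative to DMSO vehicle.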

Read-out in experiment [4]: Vascular cell adhesion molecule 1 (VCAM1), VCAM1 (gene 7412)
In words: BSK_4H_VCAM1: BioMAP Diversity Plus: 4H Assay for Vascular cell adhesion molecule 1 (VCAM1) Biomarker Activity (AID 2283033).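 For outcome: cell-surface VCAM-1 protein measured by ELISA.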 The settings on record: primary human endothelial cells (HUVEC); actives raise or lower the signal. A digest of the protocol:
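ELISA read-out of VCAM-1 on human umbilical vein endothelium 24 hours after chemical dosing; gain or loss of signal was fitted relative to DMSO, with sulforhodamine B staining of parallel cultures flagging overt cytotoxicity.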

Read-out in experiment [5]: Interferon-gamma inducible Protein 10 (IP10), CXCL10 (gene 3627)
In words: BSK_BE3C_IP10: BioMAP Diversity Plus: BE3C Assay for Interferon-gamma inducible Protein 10 (IP10) Biomarker Activity (AID 2283034). The settings on record: primary human bronchial epithelial cells; actives raise or lower the signal. In short, it runs like this: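 Chemical is dosed onto human lung bronchial epithelial primary cells, cultures are incubated 24 h, and IP-10 is then quantified by ELISA. Gain or loss of signal is fitted in both directions relative to DMSO.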

Read-out in experiment [6]: Monokine induced gamma interferon (MIG), CXCL9 (gene 4283)
In words: BSK_BE3C_MIG: BioMAP Diversity Plus: BE3C Assay for Monokine induced gamma interferon (MIG) Biomarker Activity (AID 2283035). The settings on record: primary human bronchial epithelial cells; actives raise or lower the signal. In short, it runs like this: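 Primary human bronchial epithelial cells treated for 24 h; MIG levels measured by ELISA, fitted bidirectionally versus DMSO. Parallel SRB total-protein staining assessed cytotoxicity.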

Read-out in experiment [7]: Transforming growth factor beta 1 (TGFb1), TGFB1 (gene 7040)
Put plainly: BSK_BE3C_TGFb1: BioMAP Diversity Plus: BE3C Assay for Transforming growth factor beta 1 (TGFb1) Biomarker Activity (AID 2283036;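 note: TGF-b1 protein level measured by ELISA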). The settings on record: primary human bronchial epithelial cells; actives raise or lower the signal. In short, it runs like this: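 Primary human lung bronchial epithelial cells; compound exposure 24 h; TGF-b1 by ELISA; bidirectional fit, DMSO baseline. Parallel SRB total-protein staining for cytotoxicity.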

Read-out in experiment [8]: urokinase plasminogen activator (uPA), PLAU (gene 5328)
In words: BSK_BE3C_uPA: BioMAP Diversity Plus: BE3C Assay for urokinase plasminogen activator (uPA) Biomarker Activity (AID 2283038).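 Note: uPA protein level quantified by ELISA in cell cultures; uPA read one day after compound addition.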 The settings on record: primary human bronchial epithelial cells; actives raise or lower the signal. A digest of the protocol:
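Using confluent primary human lung bronchial epithelial cultures, we dosed chemicals, waited 24 h, then ran a uPA ELISA, fitting bidirectionally against DMSO.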

Read-out in experiment [9]: Urokinase-type plasminogen activator receptor (uPAR), PLAUR (gene 5329)
Put plainly: BSK_BE3C_uPAR: BioMAP Diversity Plus: BE3C Assay for Urokinase-type plasminogen activator receptor (uPAR) Biomarker Activity (AID 2283039).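 Note: cells exposed to compound for one day before measurement.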 The settings on record: primary human bronchial epithelial cells; actives raise or lower the signal. In short, it runs like this:
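Human bronchial epithelial primary cells; chemical exposure 24 h; uPAR by ELISA; bidirectional fit vs DMSO control.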

Read-out in experiment [10]: Interleukin-6 (IL6), IL6 (gene 3569)
In words: BSK_CASM3C_IL6: BioMAP Diversity Plus: CASM3C Assay for Interleukin-6 (IL6) Biomarker Activity for (AID 2283040). The settings on record: primary human coronary artery smooth muscle cells; actives raise or lower the signal.

Read-out in experiment [11]: Tissue plasminogen activator (tPA), PLAT (gene 5327)
In words: BSK_BE3C_tPA: BioMAP Diversity Plus: BE3C Assay for Tissue plasminogen activator (tPA) Biomarker Activity (AID 2283041).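 For outcome: tPA level quantified by ELISA one day after compound addition.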 The settings on record: primary human bronchial epithelial cells; actives raise or lower the signal. In short, it runs like this: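 Primary human lung bronchial epithelial cultures receive test chemical; after 24 h, tPA is quantified by ELISA, and gain or loss of signal is fitted bidirectionally relative to DMSO baseline.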

Read-out in experiment [12]: Interleukin-8 (IL8), CXCL8 (gene 3576)
In words: BSK_CASM3C_IL8: BioMAP Diversity Plus: CASM3C Assay for Interleukin-8 (IL8) Biomarker Activity (AID 2283042).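 Note: IL-8 protein level quantified by ELISA.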 The settings on record: primary human coronary artery smooth muscle cells; actives raise or lower the signal.

Read-out in experiment [13]: Human Leukocyte Antigen - DR isotype (HLADR), HLA-DRA (gene 3122)
In words: BSK_CASM3C_HLADR: BioMAP Diversity Plus: CASM3C Assay for Human Leukocyte Antigen - DR isotype (HLADR) Biomarker Activity (AID 2283043).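 Note: cell-surface HLA-DR protein level quantified by ELISA.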 The settings on record: primary human coronary artery smooth muscle cells; actives raise or lower the signal.

Read-out in experiment [14]: Macrophage colony-stimulating factor (MCSF), CSF1 (gene 1435)
In words: BSK_CASM3C_MCSF: BioMAP Diversity Plus: CASM3C Assay for Macrophage colony-stimulating factor (MCSF) Biomarker Activity (AID 2283044).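 Note: M-CSF protein amount quantified by ELISA after 24 h exposure.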 The settings on record: primary human coronary artery smooth muscle cells; actives raise or lower the signal.

Read-out in experiment [15]: Low-density lipoprotein receptor (LDLR), LDLR (gene 3949)
Put plainly: BSK_CASM3C_LDLR: BioMAP Diversity Plus: CASM3C Assay for Low-density lipoprotein receptor (LDLR) Biomarker Activity (AID 2283045).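 Note: LDLR protein level on the cell surface quantified by ELISA.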 The settings on record: primary human coronary artery smooth muscle cells; actives raise or lower the signal.

Read-out in experiment [16]: Monocyte Chemoattractant Protein-1 (MCP1), CCL2 (gene 6347)
In words: BSK_CASM3C_MCP1: BioMAP Diversity Plus: CASM3C Assay for Monocyte Chemoattractant Protein-1 (MCP1) Biomarker Activity (AID 2283046).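 Note: MCP-1 level quantified by ELISA 24 h after dosing.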 The settings on record: primary human coronary artery smooth muscle cells; actives raise or lower the signal.

A short description of experiment [17]: BSK_CASM3C_Proliferation: Cell Proliferation Assessment in the BioMAP Diversity Plus: CASM3C Assay (AID 2283047).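 Note: sulforhodamine B total protein stain as relative cell number at 560 nm; sub-confluent cells exposed 48 h before staining; fitted both ways against DMSO so gain or loss of cell number.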 The settings on record: primary human coronary artery smooth muscle cells.
Read-out in experiment [18]: Monokine induced gamma interferon (MIG), CXCL9 (gene 4283)
In words: BSK_CASM3C_MIG: BioMAP Diversity Plus: CASM3C Assay for Monokine induced gamma interferon (MIG) Biomarker Activity (AID 2283048). The settings on record: primary human coronary artery smooth muscle cells; actives raise or lower the signal.

Read-out in experiment [19]: serum amyloid A (SAA), SAA1 (gene 6288)
In words: BSK_CASM3C_SAA: BioMAP Diversity Plus: CASM3C Assay for serum amyloid A (SAA) Biomarker Activity (AID 2283049).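 Note: SAA protein level quantified by ELISA.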 The settings on record: primary human coronary artery smooth muscle cells; actives raise or lower the signal.

For `CCCCCCCCCCCCS`, the outcome in experiment [1], in experiment [2], in experiment [6], in experiment [7], in [8] and in experiment [9] was inactive. In addition, the outcome in [10], in experiment [11], in experiment [12], in experiment [14], in [15] and in experiment [18] was inactive. In addition, the result in experiment [19] was inactive. In addition, the AC50 in [3] was 20 µM (active); in experiment [4] it was 11.2 µM (active); in experiment [5] it was 20 µM (active); in experiment [13] it was 33.8 µM (active); in experiment [16] it was 3.97 µM (active); in experiment [17], 24.4 µM (active).
For `CC(=O)OCC=C(C)CCC=C(C)CCC=C(C)C`, the result in experiment [1], in experiment [2], in experiment [4], in experiment [6], in experiment [7] and in experiment [8] was inactive. Moreover, the outcome in [9], in [10], in experiment [12], in experiment [13], in experiment [14] and in experiment [15] was inactive. For the same molecule, the outcome in experiment [16], in [17], in experiment [18] and in experiment [19] was inactive. Besides, the AC50 was 3.97 µM (active) in [3], 8.81 µM (active) in [5] and 3.97 µM (active) in experiment [11].
As to `C=C(C)C(=O)OCCC(F)(F)C(F)(F)C(F)(F)C(F)(F)C(F)(F)C(F)(F)C(F)(F)C(F)(F)F`, the result in experiment [1], in [2], in experiment [3], in experiment [4], in experiment [5] and in experiment [6] was inactive. Moreover, the result in [8], in experiment [9], in experiment [10], in experiment [11], in experiment [12] and in experiment [13] was inactive. Also, the outcome in [14], in experiment [15], in experiment [16], in experiment [17], in experiment [18] and in experiment [19] was inactive.
Turning to `O=C(O)C(F)(F)OC(F)(F)C(F)(F)OC(F)(F)C(F)(F)C(F)(F)C(F)(F)F`, the outcome in experiment [1], in experiment [2], in experiment [4], in [6], in experiment [8] and in [9] was inactive. In addition, the outcome in experiment [10], in [11], in experiment [12], in experiment [13], in experiment [14] and in experiment [15] was inactive. In addition, the result in experiment [16], in experiment [17], in [18] and in [19] was inactive. Besides, the half-maximal activity concentration (AC50) in experiment [3] is 21.2 µM (active) and 13.3 µM (active); in experiment [5], 46.8 µM (active) and 41.4 µM (active); in experiment [11], 12.4 µM (active); in experiment [16] it was 48 µM (active).
Consider `O=C1OC2(c3ccc(O)cc3Oc3cc(O)ccc32)c2ccccc21`, for which the result in experiment [1], in [2], in [3], in experiment [4], in experiment [5] and in experiment [6] was inactive. For the same molecule, the outcome in [7], in experiment [8], in experiment [9], in experiment [10], in experiment [11] and in experiment [12] was inactive. For the same molecule, the outcome in [13], in experiment [14], in experiment [15], in experiment [16], in experiment [17] and in experiment [18] was inactive. The outcome in experiment [19] was inactive.
